Data published in the supplement of paper PMC11732987, “Enantioselective OTUD7B fragment discovery through chemoproteomics screening and high-throughput optimisation” (Communications Chemistry, 2025).

Columns and labels:
Assay in all cases: log2 ratio of Biotin-Ahx-Ub-VS probe labelling (fragment/DMSO); higher = less target engagement (more negative = stronger competition), active = hit call of the paper (q ≤ 0.05, log2 ratio ≤ -1)
Conditions in all cases: compound concentration: 200 uM; treatment time: 3 h
[1] = target: T1, USP19 (UniProt O94966)
T1 sequence (whole entry): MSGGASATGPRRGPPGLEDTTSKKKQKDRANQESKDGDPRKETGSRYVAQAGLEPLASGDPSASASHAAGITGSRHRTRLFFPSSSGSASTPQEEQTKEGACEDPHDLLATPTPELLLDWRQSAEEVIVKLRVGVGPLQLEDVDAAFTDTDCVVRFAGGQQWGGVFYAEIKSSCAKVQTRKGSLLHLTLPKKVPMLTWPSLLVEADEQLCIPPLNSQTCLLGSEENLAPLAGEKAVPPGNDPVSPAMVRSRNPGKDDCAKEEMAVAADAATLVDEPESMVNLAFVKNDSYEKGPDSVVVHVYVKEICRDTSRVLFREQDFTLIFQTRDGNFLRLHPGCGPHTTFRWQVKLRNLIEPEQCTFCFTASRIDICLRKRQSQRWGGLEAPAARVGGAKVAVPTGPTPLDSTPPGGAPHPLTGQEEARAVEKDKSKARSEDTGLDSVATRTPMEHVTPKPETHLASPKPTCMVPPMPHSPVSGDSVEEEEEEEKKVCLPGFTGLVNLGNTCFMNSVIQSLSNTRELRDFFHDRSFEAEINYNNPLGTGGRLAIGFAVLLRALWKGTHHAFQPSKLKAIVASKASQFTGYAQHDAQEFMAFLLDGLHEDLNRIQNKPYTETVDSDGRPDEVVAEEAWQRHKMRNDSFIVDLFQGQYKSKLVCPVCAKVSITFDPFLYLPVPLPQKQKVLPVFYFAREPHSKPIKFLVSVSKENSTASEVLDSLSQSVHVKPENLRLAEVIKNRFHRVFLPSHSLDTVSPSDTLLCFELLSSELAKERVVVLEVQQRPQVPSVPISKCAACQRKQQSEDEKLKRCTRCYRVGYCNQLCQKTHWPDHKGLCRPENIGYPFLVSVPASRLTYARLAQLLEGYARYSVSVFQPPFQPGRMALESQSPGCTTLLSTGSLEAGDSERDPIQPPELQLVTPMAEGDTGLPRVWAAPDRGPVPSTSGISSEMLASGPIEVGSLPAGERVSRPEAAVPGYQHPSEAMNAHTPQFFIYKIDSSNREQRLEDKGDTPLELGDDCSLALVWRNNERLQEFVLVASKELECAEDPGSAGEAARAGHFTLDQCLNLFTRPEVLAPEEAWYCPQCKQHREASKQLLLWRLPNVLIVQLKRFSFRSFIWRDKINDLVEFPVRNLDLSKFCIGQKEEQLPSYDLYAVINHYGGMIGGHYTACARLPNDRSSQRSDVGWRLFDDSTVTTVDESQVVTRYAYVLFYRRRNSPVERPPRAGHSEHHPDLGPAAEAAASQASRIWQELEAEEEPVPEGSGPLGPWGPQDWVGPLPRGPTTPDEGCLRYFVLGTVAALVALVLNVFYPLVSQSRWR
How it was run: (§1)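 Fragment (200 µM) or vehicle was incubated for 3 h with triplicate HEK293T lysate samples of 495 µg, which were then treated with Biotin-Ahx-Ub-VS at 0.5 µM final for 1 h. Labelled DUBs were enriched on NeutrAvidin, digested with LysC and trypsin, and analysed by diaPASEF LC-MS/MS. Values are average log2 fragment/vehicle ratios from an unpaired t-test on global-median-normalised Spectronaut label-free quantities, using proteins with ≥2 unique peptides.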

[2] = target: USP24 (UniProt Q9UPU5)
USP24, sequence (Q9UPU5 whole entry): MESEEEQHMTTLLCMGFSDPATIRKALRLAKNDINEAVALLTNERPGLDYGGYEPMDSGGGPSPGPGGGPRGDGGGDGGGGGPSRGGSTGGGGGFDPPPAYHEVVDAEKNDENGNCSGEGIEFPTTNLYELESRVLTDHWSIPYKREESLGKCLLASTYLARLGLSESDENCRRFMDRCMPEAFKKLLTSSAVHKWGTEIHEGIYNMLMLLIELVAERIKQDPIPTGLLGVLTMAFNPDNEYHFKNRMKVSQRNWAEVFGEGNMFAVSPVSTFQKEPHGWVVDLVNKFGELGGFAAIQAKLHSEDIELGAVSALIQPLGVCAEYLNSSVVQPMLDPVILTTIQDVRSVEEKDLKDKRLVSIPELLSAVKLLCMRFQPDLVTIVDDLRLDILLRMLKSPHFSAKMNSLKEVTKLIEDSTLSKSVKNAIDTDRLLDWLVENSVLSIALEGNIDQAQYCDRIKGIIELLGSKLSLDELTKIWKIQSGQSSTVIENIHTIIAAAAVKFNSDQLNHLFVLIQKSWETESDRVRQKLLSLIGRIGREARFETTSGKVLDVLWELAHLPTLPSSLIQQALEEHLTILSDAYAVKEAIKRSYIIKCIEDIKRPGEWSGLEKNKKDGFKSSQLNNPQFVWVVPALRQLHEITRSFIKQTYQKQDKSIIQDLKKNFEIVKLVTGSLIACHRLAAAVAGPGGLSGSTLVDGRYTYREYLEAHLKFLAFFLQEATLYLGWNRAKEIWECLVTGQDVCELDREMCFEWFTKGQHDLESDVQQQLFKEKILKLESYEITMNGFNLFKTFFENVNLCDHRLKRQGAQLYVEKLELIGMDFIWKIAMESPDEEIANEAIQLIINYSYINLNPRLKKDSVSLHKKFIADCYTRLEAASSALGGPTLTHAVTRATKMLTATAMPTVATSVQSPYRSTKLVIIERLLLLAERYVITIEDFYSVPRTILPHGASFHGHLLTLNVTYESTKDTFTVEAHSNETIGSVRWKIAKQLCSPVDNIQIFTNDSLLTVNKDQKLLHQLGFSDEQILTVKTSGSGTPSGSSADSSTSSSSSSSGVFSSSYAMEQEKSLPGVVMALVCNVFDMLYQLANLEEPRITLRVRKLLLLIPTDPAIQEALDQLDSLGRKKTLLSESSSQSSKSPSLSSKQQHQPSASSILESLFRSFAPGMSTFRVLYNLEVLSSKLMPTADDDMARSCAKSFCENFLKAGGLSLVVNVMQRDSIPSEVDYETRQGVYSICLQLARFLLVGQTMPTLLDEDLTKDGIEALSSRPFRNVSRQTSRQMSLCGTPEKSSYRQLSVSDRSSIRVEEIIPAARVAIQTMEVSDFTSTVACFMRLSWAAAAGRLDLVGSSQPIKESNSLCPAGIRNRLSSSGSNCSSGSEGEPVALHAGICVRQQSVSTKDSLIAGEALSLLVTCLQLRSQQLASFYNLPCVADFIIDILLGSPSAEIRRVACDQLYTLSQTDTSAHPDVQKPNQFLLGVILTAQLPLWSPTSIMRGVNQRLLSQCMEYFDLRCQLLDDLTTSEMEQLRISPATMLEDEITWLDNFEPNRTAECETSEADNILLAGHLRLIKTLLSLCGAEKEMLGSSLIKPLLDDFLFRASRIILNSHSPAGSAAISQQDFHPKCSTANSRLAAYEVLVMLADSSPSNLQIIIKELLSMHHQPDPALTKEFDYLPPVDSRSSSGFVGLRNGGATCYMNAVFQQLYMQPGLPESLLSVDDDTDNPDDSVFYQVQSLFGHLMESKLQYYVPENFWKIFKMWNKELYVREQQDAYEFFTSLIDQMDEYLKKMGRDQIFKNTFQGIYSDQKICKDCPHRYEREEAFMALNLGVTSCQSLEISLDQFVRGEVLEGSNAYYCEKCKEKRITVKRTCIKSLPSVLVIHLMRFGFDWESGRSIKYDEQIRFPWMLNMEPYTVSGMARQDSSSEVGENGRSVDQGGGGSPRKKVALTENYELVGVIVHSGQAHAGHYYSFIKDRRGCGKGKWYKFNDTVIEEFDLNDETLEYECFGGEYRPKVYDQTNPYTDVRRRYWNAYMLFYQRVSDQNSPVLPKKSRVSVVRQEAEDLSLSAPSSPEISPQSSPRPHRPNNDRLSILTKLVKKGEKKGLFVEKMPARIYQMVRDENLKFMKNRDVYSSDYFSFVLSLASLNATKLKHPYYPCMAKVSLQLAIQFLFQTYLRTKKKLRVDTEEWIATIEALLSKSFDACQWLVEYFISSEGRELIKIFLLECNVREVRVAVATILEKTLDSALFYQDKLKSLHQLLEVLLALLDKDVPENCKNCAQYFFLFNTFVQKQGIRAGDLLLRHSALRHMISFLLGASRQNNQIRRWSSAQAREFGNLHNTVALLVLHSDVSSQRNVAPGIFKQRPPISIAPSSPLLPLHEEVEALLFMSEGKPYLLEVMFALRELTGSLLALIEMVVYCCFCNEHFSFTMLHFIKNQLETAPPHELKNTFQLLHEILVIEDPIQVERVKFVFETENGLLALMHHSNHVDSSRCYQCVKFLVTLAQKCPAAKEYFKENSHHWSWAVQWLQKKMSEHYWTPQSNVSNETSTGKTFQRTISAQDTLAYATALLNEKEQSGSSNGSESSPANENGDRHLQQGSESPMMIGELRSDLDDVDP
How it was run: as §1

[3] = target: T2, USP25 (UniProt Q9UHP3)
T2 sequence (whole entry): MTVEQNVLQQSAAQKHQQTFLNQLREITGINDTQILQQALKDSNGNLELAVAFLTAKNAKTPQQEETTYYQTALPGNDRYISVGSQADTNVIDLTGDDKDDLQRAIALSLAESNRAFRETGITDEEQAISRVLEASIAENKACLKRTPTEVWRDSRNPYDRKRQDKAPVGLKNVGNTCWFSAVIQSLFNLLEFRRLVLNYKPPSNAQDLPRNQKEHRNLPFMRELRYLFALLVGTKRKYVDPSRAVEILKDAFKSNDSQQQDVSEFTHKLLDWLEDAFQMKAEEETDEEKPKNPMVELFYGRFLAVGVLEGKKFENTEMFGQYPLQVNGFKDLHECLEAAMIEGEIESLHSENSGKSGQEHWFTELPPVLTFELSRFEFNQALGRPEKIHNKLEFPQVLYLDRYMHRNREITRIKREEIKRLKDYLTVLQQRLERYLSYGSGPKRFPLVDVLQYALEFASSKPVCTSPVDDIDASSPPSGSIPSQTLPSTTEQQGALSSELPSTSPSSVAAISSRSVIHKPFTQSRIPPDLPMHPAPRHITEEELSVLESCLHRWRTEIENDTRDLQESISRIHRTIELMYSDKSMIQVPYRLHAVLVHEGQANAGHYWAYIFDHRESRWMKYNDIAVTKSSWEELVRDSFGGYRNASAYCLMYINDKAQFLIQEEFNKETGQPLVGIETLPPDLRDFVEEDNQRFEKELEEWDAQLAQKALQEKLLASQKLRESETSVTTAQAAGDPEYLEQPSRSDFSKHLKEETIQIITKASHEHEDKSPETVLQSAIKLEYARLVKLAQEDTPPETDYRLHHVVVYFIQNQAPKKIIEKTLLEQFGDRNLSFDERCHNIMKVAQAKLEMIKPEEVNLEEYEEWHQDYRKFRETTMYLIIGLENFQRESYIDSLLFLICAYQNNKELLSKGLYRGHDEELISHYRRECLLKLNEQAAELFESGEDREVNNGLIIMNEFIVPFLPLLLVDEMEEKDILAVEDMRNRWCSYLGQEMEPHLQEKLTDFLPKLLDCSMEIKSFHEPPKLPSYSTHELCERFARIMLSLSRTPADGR
How it was run: as §1

[4] = target: T3, USP28 (UniProt Q96RU2)
T3 sequence (whole entry): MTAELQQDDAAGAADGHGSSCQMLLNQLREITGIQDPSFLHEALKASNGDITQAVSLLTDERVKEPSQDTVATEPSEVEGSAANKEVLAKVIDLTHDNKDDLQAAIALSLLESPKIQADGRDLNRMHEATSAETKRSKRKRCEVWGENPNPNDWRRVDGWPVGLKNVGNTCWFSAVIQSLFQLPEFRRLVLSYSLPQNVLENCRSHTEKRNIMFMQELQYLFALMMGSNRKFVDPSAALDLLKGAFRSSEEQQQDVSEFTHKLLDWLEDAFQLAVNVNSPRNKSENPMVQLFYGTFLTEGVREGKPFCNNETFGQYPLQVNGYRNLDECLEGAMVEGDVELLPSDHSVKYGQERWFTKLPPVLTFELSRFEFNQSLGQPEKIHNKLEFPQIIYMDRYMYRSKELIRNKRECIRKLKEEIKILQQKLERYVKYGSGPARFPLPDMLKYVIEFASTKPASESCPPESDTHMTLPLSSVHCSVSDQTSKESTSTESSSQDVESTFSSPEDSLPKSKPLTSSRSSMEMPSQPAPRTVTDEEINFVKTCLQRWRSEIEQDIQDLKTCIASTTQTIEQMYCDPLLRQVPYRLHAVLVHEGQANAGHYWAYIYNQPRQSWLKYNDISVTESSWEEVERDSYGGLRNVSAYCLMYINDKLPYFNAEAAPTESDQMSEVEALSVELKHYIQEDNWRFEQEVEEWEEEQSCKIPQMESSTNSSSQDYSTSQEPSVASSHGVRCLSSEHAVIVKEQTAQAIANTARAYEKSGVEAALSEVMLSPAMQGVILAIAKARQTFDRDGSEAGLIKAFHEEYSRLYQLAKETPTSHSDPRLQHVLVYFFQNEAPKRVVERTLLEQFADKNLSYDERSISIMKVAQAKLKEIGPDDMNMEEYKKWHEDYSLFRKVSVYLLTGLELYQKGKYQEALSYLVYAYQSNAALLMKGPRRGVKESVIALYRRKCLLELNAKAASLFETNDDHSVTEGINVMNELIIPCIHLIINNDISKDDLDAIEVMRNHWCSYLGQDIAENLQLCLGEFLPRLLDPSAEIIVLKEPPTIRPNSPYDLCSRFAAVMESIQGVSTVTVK
How it was run: as §1

Measured: log2 ratio of Biotin-Ahx-Ub-VS probe labelling

COc1cccc(CN(C)C(=O)CCl)c1
inactive: [1] -0.352 | [2] -0.497 | [3] -0.669 | [4] -0.772
